From PubChem BioAssay
Pol eta inh – DNA polymerase eta (human) inhibition. Q9Y253. recombinant Pol eta, fluorescent DNA replication assay. Potency, µM (doses to about 114 µM), for the others: top-dose activity change, negative = inhibition, hits mostly inhibitors. 390,000 compounds, 1.2% hits; also: % is scaled to controls: 0 for no effect and ±100 for the full control effect
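Fluorescent replication assay: 50 nM final substrate added after a 15 min room-temperature compound preincubation with 10 nM enzyme. Signal taken at 0 min and again at 10 min.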
TDP1 block – TDP1 (human) enzyme inhibition. recombinant TDP1, AlphaScreen DNA substrate cleavage. Potency, µM (doses to about 130 µM), for the others: at the highest dose activity change, negative = inhibition, actives largely listed as inhibitors. AID 485290. Q9NUW8. 350,000 compounds, 0.28% hits; also: % is scaled to controls: 0 for no effect and ±100 for the full control effect; nearly all actives have a fitted effect of over 40% in size
Target sequence (Q9NUW8 whole entry, looked up): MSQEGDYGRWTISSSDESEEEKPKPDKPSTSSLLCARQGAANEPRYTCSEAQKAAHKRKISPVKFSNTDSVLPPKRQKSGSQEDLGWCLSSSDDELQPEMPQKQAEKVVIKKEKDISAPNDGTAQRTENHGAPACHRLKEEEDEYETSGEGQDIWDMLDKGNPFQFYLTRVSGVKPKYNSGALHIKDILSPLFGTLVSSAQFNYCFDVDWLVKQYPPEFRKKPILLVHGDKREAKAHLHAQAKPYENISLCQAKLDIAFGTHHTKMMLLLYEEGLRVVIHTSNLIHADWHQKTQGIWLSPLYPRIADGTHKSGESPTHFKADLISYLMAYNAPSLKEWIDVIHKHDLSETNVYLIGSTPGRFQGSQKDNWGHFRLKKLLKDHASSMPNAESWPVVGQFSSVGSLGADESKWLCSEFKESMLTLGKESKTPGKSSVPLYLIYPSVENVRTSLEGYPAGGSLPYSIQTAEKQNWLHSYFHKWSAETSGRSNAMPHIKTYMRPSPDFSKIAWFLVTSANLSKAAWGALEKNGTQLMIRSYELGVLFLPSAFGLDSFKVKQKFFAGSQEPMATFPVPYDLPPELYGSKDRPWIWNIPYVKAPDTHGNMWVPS
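Signal: AlphaScreen proximity between streptavidin donor and anti-FITC acceptor beads on intact substrate. Reaction: Tdp1 1 nM, substrate 15 nM final, 5 min RT after 15 min compound preincubation.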
POLI inh – inhibitors of human DNA polymerase iota. 390,000 compounds, 1% hits. AID 588590. Pol iota fluorescent replication assay, 10 min. Potency, µM (series often up to 115 µM), for inactives: at the highest dose activity, negative = inhibition, actives largely listed as inhibitors
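Pol iota at 10 nM preincubated 15 min with compounds at room temperature; reaction started with fluorescent substrate, 50 nM final. Fluorescence read kinetically at 0 and 10 min; buffer-only wells as negative control.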
Pol beta inh – inhibitors of human DNA polymerase beta. Pol beta primer extension/strand displacement, fluorescence kinetic. P06746. 340,000 compounds, 1.3% hits. Potency, µM (titrated, usually from 114 µM), without a hit: at the highest dose activity change, negative = inhibition, actives largely listed as inhibitors; also: % is scaled to controls: 0 for no effect and ±100 for the full control effect
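Human Pol beta at 10 nM; strand-displacement substrate 50 nM final. Compound exposure 15 min at room temperature before start, reaction 10 min at room temperature.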
Pol kappa inh – blocks human DNA polymerase kappa activity. purified Pol kappa, fluorescent DNA synthesis assay, 10 min. Potency, µM (highest dose often 107 µM), without a hit: at the top dose activity, negative = inhibition, most hits filed as inhibitors. 400,000 compounds, 0.53% hits. AID 588579; also: % is scaled to controls: 0 for no effect and ±100 for the full control effect
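Enzyme at 10 nM met test compounds for 15 min at room temperature. Substrate addition (50 nM final) began the reaction, which was monitored by fluorescence at 0 and 10 min.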
FEN1 inhibitor – inhibitors of human flap endonuclease 1; P39748; Recombinant FEN1 flap cleavage, fluorescence, 15 min; Potency, µM (doses to about 114 µM), inactives show top-dose activity change, negative = inhibition, usual class: inhibitors; 390,000 compounds, 0.35% hits; AID 588795; also: % is scaled to controls: 0 for no effect and ±100 for the full control effect; nearly all actives have a fitted effect of over 65% in size
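FEN1 at 10 nM, compound pretreatment for 15 min (room temperature), 50 nM final substrate to initiate; endpoint reads at 0 and 15 min; DMSO-only plates used as vehicle background.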
An asterisk follows results filed as active; ? = inconclusive; / = no result shown; [ ] = dose if it differs, or a comment. Compounds with a hit are over-represented: about 2.4% of the library has one in this group of screens. Calls follow the shape of the dose curve; as a rule, active = well fitted curve in the direction sought with a large enough effect; inconclusive = small, poorly fitted or top-dose-only effect, or another doubt; inactive = no such curve, though single readings can be large; an effect the other way counts as inactive or inconclusive. Potency is read from the fitted curve at half-maximal effect.

SMILES	Pol eta inh	TDP1 block	POLI inh	Pol beta inh	Pol kappa inh	FEN1 inhibitor
c1ccc([C@@H]2CN3CCSC3=N2)cc1	/	10%[21 µM]	/	/	-2%[12 µM]	/
COc1ccc(-c2nc(CSc3nncn4c3cc3occc34)c(C)o2)cc1	-14%	3%	?	3.5µM*	?	7%
Cn1c(SCc2ccc(Cl)cc2)nnc1-c1ccc(NC(=O)CCc2ccccc2)cc1	/	/	19%	/	-6%	0%
C[Si](C)(C)O[Si](C)(C)C	/	4%	/	/	-3%[60.1 µM]	/
Cc1ccc(-c2cc(C(=O)N/N=C/C(Br)=C/c3ccccc3)n[nH]2)o1	-5%	10%	?	35µM*	?	-3%
CCOc1cc(/C=C2\C(=O)N(c3cccc(C(=O)O)c3)N=C2C(F)(F)F)ccc1OCC(=O)Nc1ccccc1OC	/	-7%	/	20µM*	/	/
CCCCCCC[n+]1ccc(/C=C/c2c[nH]c3ccccc23)cc1	/	/	53%	/	-38%	-11%
O=C(O)/C=C/C(=O)Nc1ccc(Cl)c(C(=O)O)c1	45µM*	/	?	?	-30%	4%
N=C1C(c2nc3ccccc3c(=O)[nH]2)=C(O)CN1CCO	3%	3%	-1%	6%	-6%	3%
CC(=O)c1sc2nc(C)cc(C)c2c1N	-13%	-3%	0%	0%	-9%	-3%
CCN=C1S/C(=C/c2ccc(-c3ccc(Cl)cc3C(=O)O)o2)C(=O)N1CC	35µM*	/	-6%	0%	-18%	?
O=[N+]([O-])c1ccc(O/N=[N+](\[O-])N2CCN(c3ccccc3)CC2)c([N+](=O)[O-])c1	/	/	?	/	-22%	-4%
O=c1cc(-c2ccc(O)c(O)c2)oc2cc(O)c([C@@H]3O[C@H](CO)[C@@H](O)[C@H](O)[C@H]3O)c(O)c12	?	6%	28µM*	/	20µM*	?
CCN(CC)c1ccc(NC(=O)Nc2ccc(C(C)=O)cc2)cc1	-1%	6%	2%	?	-19%	-2%
Cc1cc(/C=N/NC(=O)C(O)(c2ccccc2)c2ccccc2)c(C)n1-c1ccc(C(=O)O)cc1	79µM*	-5%	?	?	-22%	-14%
Cc1ccc2cccc(O)c2n1	/	/	25%	/	-7%	13%
CCc1ccc(C(=O)Cn2ncc(Cl)c(Cl)c2=O)cc1	?	3%	?	50µM*	-17%	-3%
O=C(c1cn(CCOc2ccccc2F)c2ccccc12)C1CCCCC1	-25%	3%	15%	-18%	-3%	-4%
Cc1cccn2c(=O)c3cc(S(=O)(=O)c4ccc(F)cc4)c(=N)n(Cc4ccco4)c3nc12	-8%	-4%	11µM*	?	?	3%
Cc1ccc(S(=O)(=O)c2cc3c(=O)n4ccccc4nc3n(CC3CCCO3)c2=N)cc1C (stereo not given)	-18%	0%	17%	-1%	-4%	5%
CCCOc1ccc(-c2nc(SCc3ccccc3)[nH]c(=O)c2C#N)cc1OC	-3%	/	35%	50µM*	-7%	-5%
O=C(O)C1=C[C@@H](c2ccccc2)C[C@@H](OCc2ccc(CO)cc2)O1	-5%	4%	-3%	-4%	-8%	17%
COc1cc2nc(N3CCCCC3)nc(NC(C)C)c2cc1OC	/	/	31%	/	-21%	?
O=C(OCc1cc(=O)n2c(n1)sc1ccccc12)c1ccc(O)cc1O	?	/	40µM*	2.8µM*	79µM*	10%
